Screens from PubChem.
Shown are actives, neighbours in structure and some others; about 1.2% of the full set was active somewhere.
RGS7-Gao: regulators of human RGS7-Galphao interaction | P09471 | Multiplexed bead flow cytometry, RGS7-Galphao binding; actives lie on both sides | binding response (% of control), % at 10 µM | 220,000 tested, 0.35% active; in the data active = binding response below about 49% or above about 150%; inconclusive = no clear call, values can overlap the other calls; inactive = in between;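 note: fluorescent Galphao held in activated GDP-AlF4 state binding bead-coupled RGS7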
Target sequence (P09471 whole entry, looked up): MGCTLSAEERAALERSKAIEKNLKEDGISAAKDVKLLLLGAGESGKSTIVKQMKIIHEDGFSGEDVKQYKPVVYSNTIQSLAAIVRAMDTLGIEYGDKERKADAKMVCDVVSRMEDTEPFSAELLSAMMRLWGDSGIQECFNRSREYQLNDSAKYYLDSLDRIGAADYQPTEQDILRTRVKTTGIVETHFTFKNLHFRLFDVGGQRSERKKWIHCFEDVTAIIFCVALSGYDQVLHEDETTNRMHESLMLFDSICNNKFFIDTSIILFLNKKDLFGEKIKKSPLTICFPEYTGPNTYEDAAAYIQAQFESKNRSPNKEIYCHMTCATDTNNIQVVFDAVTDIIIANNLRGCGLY
RGS16-Gao HTS: RGS16-Galphao interaction regulator (human). bead-based flow cytometry RGS16-Galphao binding, fluorescence; actives lie on both sides. binding response (% of control), % at 10 µM. 220,000 tested, 0.38% active. AID 1441;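 note: Galphao activated by GDP with aluminum fluoride before binding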
Avidin bead fluor: avidin bead compound fluorescence profile | AID 1775 | fluorescence (KMESF) at 10 µM | Avidin beads, compound fluorescence 488/530 nm, flow cytometry; hits give high values | 220,000 tested, 0.38% active; in the data active = fluorescence above about 47
RGS8-Gao reg: modulates binding of RGS8 to human Galphao. P09471. multiplexed bead flow cytometry; actives lie on both sides. response (percent of control binding), % at 10 µM. 220,000 tested, 0.34% active; in the data active = response below about 60% or above about 140%; inactive = in between;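 note: Galphao activated as the GDP aluminium fluoride complex binding bead-coupled RGS8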
RGS4-Gao reg: modulates binding of RGS4 to human Galphao | P09471 | Multiplexed bead flow cytometry; actives lie on both sides | binding response (% of control), % at 10 µM | 220,000 tested, 0.33% active; in the data active = binding response below about 49% or above about 150%; inactive = in between;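 note: fluorescent Galphao activated with aluminum fluoride binding bead-coupled RGS4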
GSH fluor: GSH bead compound fluorescence profile. 190,000 tested, 0.25% active. fluorescence (KMESF) at 10 µM. GSH beads flow cytometry, compound fluorescence 488/530 nm; hits give high values; in the data active = fluorescence above about 89;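 note: glutathione beads carrying GST-tagged Bcl family fusion proteins plus one bare bead set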
RGS-Gao: regulators of human RGS4-Galphao interaction | AID 1504 | RGS4–Galpha-o binding response, % at 10 µM | shares compounds with RGS16-Gao HTS | 1,600 tested, 99% active | multiplexed bead flow cytometry, RGS–Galpha-o binding;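 note: fluorescently labeled Galpha-o bound to GDP with aluminium fluoride binding biotinylated RGS beads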
Avidin counter: biotin-avidin bead binding disruption counter-screen | shares compounds with RGS16-Gao HTS | streptavidin beads, fluorescein-biotin binding, flow cytometry | inhibition, % at 10 µM | 1,700 tested, under 10 active;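 active = inhibition above 50%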;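 note: median green fluorescence of gated singlet beads compared with DMSO control wells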
RGS8-Gao single: confirmation of regulators of human RGS8-Galphao interaction. shares compounds with RGS16-Gao HTS. bead-based flow cytometry RGS8-Galphao binding, fluorescence; actives lie on both sides. binding response (% of control), % at 10 µM. 1,700 tested, 3% active. AID 1836; in the data active = binding response below about 72% or above about 130%; inactive = in between;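 note: Galphao activated as GDP AlF4 complex before binding bead RGS8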
RGS7-Gao single: confirmation of regulators of human RGS7-Galphao interaction; shares compounds with RGS16-Gao HTS; bead-based flow cytometry RGS7-Galphao binding; actives lie on both sides; response (percent of control binding), % at 10 µM; 1,700 tested, 7.8% active; in the data active = response below about 75% or above about 130%; inactive = in between;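 note: fluorescent Galphao activated with GDP and aluminum fluoride binding bead-coupled RGS7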
RGS16-Gao conf: RGS16-Galphao interaction regulation, single point confirmation; shares compounds with RGS16-Gao HTS; 1,700 tested, 4% active; response (% of control binding), % at 10 µM; bead-based flow cytometry, RGS16-Galphao binding; actives lie on both sides; in the data active = response below about 74% or above about 130%; inactive = in between;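 note: Galphao activated as the GDP aluminium fluoride complex binding bead-coupled RGS16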
RGS4-Gao confirm: RGS4-Galphao interaction regulation, single point confirmation | shares compounds with RGS16-Gao HTS | RGS4-Galphao binding, multiplexed bead flow cytometry; actives lie on both sides | binding response (% of control), % at 10 µM | 1,700 tested, 4% active; in the data active = binding response below about 74% or above about 130%; inactive = in between
RGS19-Gao single: RGS19-Galphao interaction regulation, single point confirmation. bead-based flow cytometry RGS19-Galphao binding; actives lie on both sides. 1,700 tested, 5% active. AID 1841. response (percent of control binding), % at 10 µM. shares compounds with RGS16-Gao HTS; in the data active = response below about 50% or above about 160%; inactive = in between
Target sequence (P09471 whole entry, looked up): as above
Target sequence (P49795 whole entry, looked up): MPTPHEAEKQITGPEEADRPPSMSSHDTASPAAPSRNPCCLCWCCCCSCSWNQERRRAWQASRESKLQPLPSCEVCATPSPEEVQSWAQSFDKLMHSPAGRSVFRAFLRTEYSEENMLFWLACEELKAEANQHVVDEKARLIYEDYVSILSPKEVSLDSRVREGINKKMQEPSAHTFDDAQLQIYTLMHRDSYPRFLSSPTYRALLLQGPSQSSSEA
Of the large screens only hits and unclear results are named; the others gave an inactive call (follow-up assays come after a bar, where shown); [ ] = another dose, or the depositor's remark. Unless noted, the rule behind the calls is not given here.

O=C(COC(=O)c1ccccc1Oc1ccccc1)NC1CC1	none
COc1ccc(-c2cn3c(C)c(C(=O)Nc4cccc(C)n4)sc3n2)cc1	RGS7-Gao 181[activator], Avidin bead fluor 198 | RGS-Gao 110 | Avidin counter inactive | RGS8-Gao single inactive | RGS7-Gao single inactive | RGS16-Gao conf inactive | RGS4-Gao confirm inactive | RGS19-Gao single inactive
CCCc1cc(=O)[nH]c(SCC(=O)c2ccc3c(c2)NC(=O)CO3)n1	RGS7-Gao inconclusive, RGS16-Gao HTS 342[activator], Avidin bead fluor 179, RGS8-Gao reg 150[activator], RGS4-Gao reg 387[activator] (no result: GSH fluor) | Avidin counter inactive | RGS8-Gao single inactive | RGS7-Gao single inactive | RGS16-Gao conf inactive | RGS4-Gao confirm inactive | RGS19-Gao single inactive
Cc1cc(/C=C(\C#N)C(=O)NCc2cccs2)c(C)[nH]1	none
N#Cc1ccc(N2Cc3ccccc3C2=NC(=O)c2cccnc2Cl)cc1	none
O=C(COc1cccnc1[N+](=O)[O-])c1ccc(Cl)s1	RGS7-Gao inconclusive (no result: GSH fluor)
CCCCNCc1cc(OCC)c(OCC)cc1Br	none
CCOC(=O)c1[nH]ncc1CN1CCCC(C(=O)c2ccc(C(C)(C)C)cc2)C1 (configuration not stated)	RGS8-Gao reg 140.1[activator] | RGS-Gao 113.9 | Avidin counter inactive | RGS8-Gao single inactive | RGS7-Gao single inactive | RGS16-Gao conf inactive | RGS4-Gao confirm inactive | RGS19-Gao single inactive
COc1cccc(-c2cnc(NCc3cc(Cl)ccc3O)n2C)c1	RGS7-Gao 160[activator], Avidin bead fluor 55 | RGS-Gao 117
COc1ccc(/C=C2\SC(=NCc3ccccc3)N(Cc3ccccc3)C2=O)cc1OC	none
CCCC(=O)NC(=S)Nc1cccc(C(C)=O)c1	RGS8-Gao reg 145[activator] | RGS-Gao 114 | Avidin counter inactive | RGS8-Gao single inactive | RGS7-Gao single inactive | RGS16-Gao conf inactive | RGS4-Gao confirm inactive | RGS19-Gao single inactive
O=S(=O)(NCCNS(=O)(=O)c1ccc(F)cc1)c1ccc(F)cc1	none
Cc1nc2ccc(F)cc2cc1C(=O)Nc1cccc(Cl)c1C	none
Cc1cc(OCC(=O)Nc2ccc(F)c(F)c2)nc(C(C)C)n1	RGS7-Gao 2.3, RGS16-Gao HTS -13, RGS8-Gao reg 34, RGS4-Gao reg -21 | Avidin counter inactive | RGS8-Gao single inactive | RGS7-Gao single inactive | RGS16-Gao conf inactive | RGS4-Gao confirm inactive | RGS19-Gao single inactive
COc1ccccc1Nc1nc(N)nc(CSC(=S)N2CCCCC2)n1	RGS7-Gao inconclusive (no result: GSH fluor)
Cc1cccc(C(=O)N2CCC(Cc3ccccc3)CC2)c1[N+](=O)[O-]	none
COc1ccc(-c2cc3cc(OC)c(OC)cc3c(C)n2)cc1C	RGS7-Gao inconclusive (no result: GSH fluor)
O=C(N/N=C/c1cc2c3c(c1O)CCCN3CCC2)c1ccccc1O	RGS7-Gao 14.8, RGS8-Gao reg 42.8, RGS4-Gao reg 25.0 | Avidin counter inactive | RGS8-Gao single inactive | RGS7-Gao single inactive | RGS16-Gao conf inactive | RGS4-Gao confirm inactive | RGS19-Gao single inactive
Cc1ccc(-c2csc(NC(=O)CSc3nc4ccccc4c(=O)n3CCCN(C)C)n2)cc1	none
CSc1nc2ccc(S(=O)(=O)N3CCOCC3)cc2s1	none
COc1ccc(OC(=O)Nc2ccc([N+](=O)[O-])cc2OC)cc1	RGS7-Gao inconclusive, RGS8-Gao reg 48, RGS4-Gao reg 39 (no result: GSH fluor) | Avidin counter inactive | RGS8-Gao single inactive | RGS7-Gao single inactive | RGS16-Gao conf inactive | RGS4-Gao confirm inactive | RGS19-Gao single inactive
COc1ccc2c(c1)c1ncn(CCCN3CCOCC3)c(=O)c1n2C	none
O=C(Nc1cnccn1)Nc1ccc(Cl)cc1Cl	none (no result: RGS7-Gao, RGS16-Gao HTS, Avidin bead fluor, RGS8-Gao reg, RGS4-Gao reg) | Avidin counter inactive | RGS8-Gao single inactive | RGS7-Gao single inactive | RGS16-Gao conf inactive | RGS4-Gao confirm inactive | RGS19-Gao single inactive
O=C(O)c1cc(NCc2ccc(F)cc2)ccc1N1CCOCC1	none
NC(=O)NC(=O)COC(=O)c1cccc(S(=O)(=O)N2CCCCCC2)c1	RGS7-Gao inconclusive (no result: GSH fluor)
O=C(Nc1nc(-c2ccccc2)c(C(=O)c2ccccc2)s1)c1ccc(S(=O)(=O)N2CCCC2)cc1	RGS7-Gao 381[activator], RGS16-Gao HTS 349[activator], Avidin bead fluor 172, RGS4-Gao reg 297[activator] | Avidin counter inactive | RGS8-Gao single inactive | RGS7-Gao single inactive | RGS16-Gao conf inactive | RGS4-Gao confirm inactive | RGS19-Gao single inactive
CCOC(=O)C(=Cc1ccc(-n2ccnc2)cc1)C(=O)OCC	RGS7-Gao inconclusive, RGS16-Gao HTS -2.5, RGS8-Gao reg 6.7, RGS4-Gao reg 4.6 | Avidin counter inactive | RGS8-Gao single inactive | RGS7-Gao single inactive | RGS16-Gao conf inactive | RGS4-Gao confirm inactive | RGS19-Gao single inactive
O=C(Nc1cccc(Cl)c1)NC1(C(=O)NCc2cccs2)CCCCC1	RGS7-Gao 232[activator], Avidin bead fluor 138 | RGS-Gao 115 | Avidin counter inactive | RGS8-Gao single inactive | RGS7-Gao single inactive | RGS16-Gao conf inactive | RGS4-Gao confirm inactive | RGS19-Gao single inactive
CCN1/C(=C\C=C(C(C)=O)C(C)=O)Sc2ccccc21	none
